GLP-1R agonist: agonists of human GLP-1 receptor. P43220. HEK293 GLP-1R CRE-luciferase, luminescence, 4-6 h; cells express a hypersensitive GLP-1R form. Potency, µM (highest dose often 45.6 µM), inactives show at the highest dose activation, actives largely listed as activators. actives 0.007% (n = 380,000); further: potency means the concentration at half of the fitted maximal effect; % of control where 0% means no effect
D3 ag: activates the human D3 dopamine receptor; D3R DiscoveRx beta-arrestin cells, luminescence, 90 min; P35462; max activation, %; actives 0.58% (n = 410,000); AID 652048; in the data active means max activation above about 30%; further: 0% is about no effect
Target sequence (P35462 whole entry, looked up): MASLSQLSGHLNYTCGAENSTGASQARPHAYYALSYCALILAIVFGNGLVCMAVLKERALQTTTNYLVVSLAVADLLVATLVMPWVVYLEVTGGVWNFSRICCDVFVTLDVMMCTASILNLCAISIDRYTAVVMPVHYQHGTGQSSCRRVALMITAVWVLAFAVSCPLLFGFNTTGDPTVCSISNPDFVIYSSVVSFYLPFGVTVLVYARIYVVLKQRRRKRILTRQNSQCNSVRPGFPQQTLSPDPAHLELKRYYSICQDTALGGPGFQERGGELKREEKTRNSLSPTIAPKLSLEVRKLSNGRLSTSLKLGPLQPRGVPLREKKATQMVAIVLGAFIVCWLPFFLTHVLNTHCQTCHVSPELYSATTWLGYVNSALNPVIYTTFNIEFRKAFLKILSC
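Agonist mode: compounds and dopamine controls were applied to plated cells for 90 min at 37 degrees C after an overnight attachment at 1500 cells/well. Luminescent read-out followed 30 - 60 minutes at room temperature with DiscoveRx detection reagent.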
GLP-1R inv ag: acts as inverse agonist at human GLP-1 receptor. Potency, µM (highest dose often 38.3 µM), for the others: top-dose activity change, negative = inhibition, actives largely listed as inhibitors. HEK293 GLP-1R CRE-luciferase, luminescence, 24 h; GLP-1R form is constitutively active. P43220. actives 1.6% (n = 410,000); further: potency means the concentration at half of the fitted maximal effect; on the % scale 0 is the no-effect control and ±100 the full control effect; nearly all actives have a fitted effect of over 55% in size
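Seeding at 200 cells/uL, 12 h culture, 24 hr compound treatment, then luciferase reagent and a luminescence read; cells are HEK293 stably expressing a constitutively active GLP-1R plus cAMP-responsive luciferase.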
D3 antag: blocks the human D3 dopamine receptor; D3R cells, DiscoveRx beta-arrestin luminescence, antagonist mode; active compounds read low; AID 652054; actives 2.5% (n = 360,000); max response, negative = inhibition, %; P35462; in the data active means max response below about -50%; inconclusive means no clear call, values can overlap the other calls; further: on the % scale 0 is the no-effect control and ±100 the full control effect
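Cells expressing the human receptor were seeded at 1500 cells/well, incubated overnight at 37 degrees C in 5% CO2, then exposed to library compounds with dopamine controls for 90 minutes at 37 degrees C before luminescent detection.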
Active calls of the source: *; ? = inconclusive; . = no result given; ! = repeats disagree. An excerpt weighted towards active compounds, which were near 4.3% of everything screened. Unless noted, the call rests on the fitted dose curve; in most records, active means well fitted curve in the direction sought with a large enough effect; inconclusive means small, poorly fitted or top-dose-only effect, or another doubt; inactive means no such curve, though single readings can be large; an effect the other way counts as inactive or inconclusive.

SMILES	GLP-1R agonist	D3 ag	GLP-1R inv ag	D3 antag
O=[N+]([O-])c1ccccc1S(=O)(=O)N1CCN(C2CCCC2)CC1	-3%	-27	-10%	-59*
CN1CCN(c2ccc(-c3cc(NC=O)c4ncc(-c5ccccc5)n4c3)cc2)CC1	11%	-14	?	-54*
Cc1nc(N2CCCCC2)c2c(C)c(C(=O)Nc3cccc(C(F)(F)F)c3)sc2n1	10%	14	?	105
C#CCN(C[C@@H]1[C@@H](OC(=O)NC2CCCC2)[C@@H](OC(=O)NC2CCCC2)Cn2c(=O)ccc(=O)n21)S(=O)(=O)c1ccc(C)cc1	-16%	-13	?	-64*
Cc1ccc2[nH]c3c(c2c1)CNCC3	3%	-22	-19%	-58*
Cc1nn(-c2ccccc2)c(OC(=O)c2ccc(Br)cc2)c1S(=O)(=O)c1ccccc1	-2%	9	-2%	.
CSc1nc(N)nc2c1ncn2CC(=O)NCc1ccc2[nH]ccc2c1	-4%	48*	1%	13
CC(=O)c1ccc(OCCCC(=O)Nc2ccc(Cl)c(S(=O)(=O)N3CCOCC3)c2)cc1	2%	2	1%	19
C[C@@H]1CN([C@H](C)CO)S(=O)(=O)c2ccc(Br)cc2O[C@H]1CN(C)C(=O)C1CCCCC1	-4%	4	4%	-74*
Cc1ccc(S(=O)(=O)C2CS(=O)(=O)CC2O)cc1 (stereo not given)	5%	0	12%	18
COc1cccc(NS(=O)(=O)c2ccc3c(c2)n(C)c(=O)n3C)c1	.	7	5%	.
COC(=O)c1cn(CC(=O)N2C(C)CCCC2C)c2ccccc12 (stereo not given)	-11%	-4	?	0
COc1cnc(-c2ccccn2)nc1Sc1ccc(Cl)cc1	1%	-2	0%	-99*
Cc1ccc(CN2CCN(C3CCN(C(=O)Nc4ccccc4C(F)(F)F)CC3)C(=O)C2=O)cc1	.	6	7%	.
C[C@H](NC(=O)c1nc[nH]c1C(=O)N[C@@H](CCCCNC(=O)OC(C)(C)C)C(=O)OC(C)(C)C)C(=O)OC(C)(C)C	-5%	-3	10µM*	20
CN1CCN(NC(=O)c2cn(-c3ccccc3)nc2-c2cccc(Br)c2)CC1	-1%	-6	3.2µM*	-11
CCOc1ccccc1NC(=O)Nc1ccc2nc(N3CCN(C)CC3)cc(C)c2c1	.	-13	?	.
COc1cc(C(=O)Nc2nonc2-c2ccc(Cl)cc2)cc(OC)c1OC	.	-8	-30%	.
CN1CCN(c2ccccc2NS(=O)(=O)c2ccc3c(c2)CCN3C(=O)C2CCC2)CC1	16%	-12	?	-52*
CCOc1ccc(-c2cc(-c3nc(-c4cc(OC)c(OC)c(OC)c4)no3)[nH]n2)cc1Cl	.	2	3%	.
O=C(NCC1CCN(Cc2cccc(Cl)c2)CC1)Nc1ccccc1Cl	10%	-25	10µM*	?
CCC1CCc2c(sc(NC(=O)C3CC=CCC3C(=O)O)c2C#N)C1 (stereo not given)	16%	33*	-9%	0
CCOC(=O)C1(Cc2cccc(OC)c2)CCN(Cc2ccc3c(c2)OCCO3)CC1	21%	-12	?	7
COC(=O)Sc1nc(N2CCOCC2)c2c(c1C#N)CC(C)(C)OC2	6%	-1	2%	-57*
CC(Cc1cccc(C(F)(F)F)c1)NCCOC(=O)c1ccccc1 (stereo not given)	6%	-81	-30%	-99*
SMILES	GLP-1R agonist	D3 ag	GLP-1R inv ag	D3 antag
CCCSc1ncc(Cl)c(C(=O)N(Cc2ccc(Cl)cc2)Cc2ccco2)n1	.	0	-79%	.
CN(C)c1ccc(-c2nc3ccccc3c(=O)[nH]2)cc1	-9%	1	8.9µM*	2
CCCCCn1c(=N)n(CC(O)COc2cccc(C)c2)c2ccccc21 (stereo not given)	.	1	11µM*	.
CSc1ncnc2c1ncn2CCCN1CCN(Cc2cccc3ccccc23)CC1	0%	-14	?	-60*
COc1ccccc1N1CCN(C2CCCN(C(=O)c3cccc(-c4ccco4)c3)C2)CC1 (stereo not given)	-6%	-13	?	-66*
Cc1ccc(CN2CCN(Cc3cnc(C)s3)CC2CCO)cc1 (stereo not given)	1%	-15	-12%	-60*
CC(=O)Nc1ccc(NC(=O)CCc2c(C)nc3c(c(C)nn3-c3ccccc3)c2C)cc1	.	-8	2%	.
Cc1c(CN2CCCCC2C)c(=O)n(-c2ccccc2)n1C (stereo not given)	5%	-13	25%	-58*
CCN(CC)CCNC(=O)c1ccc2c(=O)n3nc(Nc4cccc(Cl)c4C)sc3nc2c1	.	2	?	.
COc1ccc(Cl)cc1-c1cc(C(=O)Nc2ccc(Br)cc2)[nH]n1	-1%	-22	?	-76*
Cc1ccc(C2C=C(c3ccc(Cl)cc3)Nc3nc(NC(=O)c4ccco4)nn32)cc1 (stereo not given)	.	-8	?	.
C=CC[C@H](CC(=O)N(CCO)Cc1ccccc1)C(=O)N[C@@H](COC(=O)[C@H](CC=C)CC(=O)OC(C)(C)C)Cc1c[nH]c2ccccc12	-2%	6	4%	5
COc1cc(OC)c(NC(=S)Nc2cccc(C(C)=O)c2)cc1Cl	-4%	-10	-22%	-60*
CC(C)Oc1ccc(C(=O)Nc2nc3c(s2)CC(C(C)(C)C)CC3)cc1 (stereo not given)	.	-1	-44%	.
CCN(CC)S(=O)(=O)c1ccc(F)c(C(=O)NCCC(C)C)c1	29%	36*	-3%	13
CCc1ccc(-c2cc(C)no2)cc1S(=O)(=O)N1CCN(c2ccccc2OC)CC1	-1%	1	4.5µM*	4
O=C(NCCOc1ccccc1F)C1CC(=O)N(Cc2ccccc2)C1 (stereo not given)	1%	-4	2%	-5
COc1ccc(-c2cc(OC(=O)c3ccccc3C)c3c(C)oc(C)c3c(=O)c2)cc1	.	9	-12%	.
N#Cc1c(-c2ccccc2)nc(-c2ccccc2)[nH]c1=O	10%	2	2%	-58*
CC(C)(C)n1nnnc1C(c1cc2ccccc2o1)N1CCN(C(=O)OCc2ccccc2)CC1 (stereo not given)	1%	-10	?	-63*
O=C(NCCc1c[nH]c2ccccc12)C(=O)c1c[nH]c2ccccc12	-5%	-8	4.5µM*	11
COc1ccc(-n2cc(CNCCc3nc(C)cc(C)n3)c(-c3ccccc3Cl)n2)cc1	19%	-25	10µM*	-85*
CCOc1cc2[nH]c(=S)n(CCN3CCC(C)CC3)c(=O)c2cc1OCC	-12%	-9	-14%	0
Cn1c(=O)oc2cc(S(=O)(=O)NCCN3CCCCCC3)ccc21	7%	0	4%	2
O=C1COc2ccc(C(=O)CSc3ccccc3C(=O)O)cc2N1	-1%	9	1%	-1
c1cc(C2OCCO2)cs1	-1%	-12	13%	-24
O=[N+]([O-])c1ccc(Oc2ccc(N=C=S)cc2)cc1	-7%	3	.	.

Assay outcomes as filed in PubChem.
